This is a sample that favours compounds with a hit; in the whole collection about 1.3% have one here.
TRPV1 PAM = human TRPV1 potentiation; potentiation, % at 8.33 µM; 320,000 tested, 0.02% active; AID 540277; TRPV1-expressing cells, Fluo-8 calcium influx, capsaicin EC20 potentiation; Q8NER1; in the data active = potentiation above about 80%; inconclusive = between about 30% and that limit
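TRPV1-expressing cells were cultured overnight at 35.5C and loaded with Fluo-8 calcium dye for 40 to 90 min at room temperature. After a 10 s baseline, compound was added and calcium influx was read kinetically for 3 min (ex 480/em 520 nm).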
KCNH2 WT inh = inhibitors of human wildtype KCNH2 potassium channel; Q12809; U2OS, BacMam KCNH2, thallium flux FluxOr; stronger effect = lower value; activity change, % at 1.84 µM; 340,000 tested, 0.37% active;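 active = maximum activity change below -70%; inconclusive = maximum activity change between -70% and -50%; inactive = maximum activity change above -50%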
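U2OS cells were transduced with wild-type KCNH2 virus (2.03 x 10^8 / mL) for 4 h at room temperature, then cultured overnight at 37 C. Thallium flux was read with FluxOr dye. Rate constants were normalized to DMSO controls.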
TRPV1 ag = agonists of human vanilloid receptor 1 (TRPV1); 320,000 tested, 0.19% active; Q8NER1; TRPV1-expressing cells, Fluo-8 calcium influx, agonist mode; activation, % at 8.33 µM; AID 540275; in the data active = activation above about 80%; inconclusive = between about 30% and that limit
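Cells expressing TRPV1 were dye-loaded with Fluo-8 and read kinetically: 10 s baseline, 3 min after compound (agonist portion), then 2 min after EC20 capsaicin (allosteric enhancer portion). Calcium-bound dye fluorescence at 480/520 nm.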
MBNL1-CUG inh = blocks human MBNL1 binding to CUG repeat RNA | AID 2675 | Potency, µM (top dose mostly 57.5 µM), most hits filed as inhibitors | Q9NR56 | 280,000 tested, 0.036% active | TR-FRET MBNL1-His/biotin-(CUG)12 binding, 665/545 ratio; active = well fitted inhibition curve with a large enough effect in the signal ratio, with a control signal flat, not every such curve was filed as active; inconclusive = small, poorly fitted or top-dose-only effect, or effect the other way, or a change in a side signal; inactive = no such curve, though single readings can be large or run the other way; the % refers to the signal ratio
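Compounds (final 92 nM to 58 uM) are added to His-tagged MBNL1 and biotin-(CUG)12, then terbium anti-His antibody and streptavidin-XL665 (5 nM final). After 60 min at room temperature, the 665/545 nm ratio is read.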
KCNH2 3.1 block = KCNH2 3.1 (human) potassium channel inhibition | 340,000 tested, 0.95% active | U2OS KCNH2 3.1, thallium flux FluxOr; stronger effect = lower value | activity change, % (tested at about 1.8 µM);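 active = maximum activity change below -70%; inconclusive = maximum activity change from -70% to -50%; inactive = maximum activity change above -50%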;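 also: thallium influx rate constant from kinetic fluorescence after stimulation buffer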
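U2OS cells transduced with KCNH2 3.1 mutant virus (1.77 x 10^8 /mL, 4 h), plated overnight at 37 C, loaded 45 min with FluxOr dye plus Red40 quencher. Thallium flux rate constant from kinetic reads after stimulation buffer, normalised to controls.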
Each line names hits and unclear results; the compound was inactive in the other large screens; ! = repeats disagree.

CC1CCN(CCCCOc2ccc(Cl)cc2)CC1	TRPV1 PAM inconclusive, KCNH2 3.1 block -76
CCCOc1ccc(/C=C/C(=O)N2CCN(c3ccccn3)CC2)cc1	none (no result: MBNL1-CUG inh)
COC(=O)C(NC(=O)c1ccccc1C)(Nc1ncc(S(=O)(=O)c2ccc([N+](=O)[O-])cc2)s1)C(F)(F)F (configuration not stated)	MBNL1-CUG inh inconclusive
O=S(=O)(NCc1ccccc1)c1ccc(-c2cnc(C3CC3)o2)cc1	none
Cc1ccc(C(C)NC(=S)NCc2ccc(F)cc2)cc1C (configuration not stated)	TRPV1 ag 80.1
CCOC(=O)CC(=O)CSCC(=O)Nc1ccc(C)cc1	KCNH2 3.1 block -75.2
CCOc1cccc2cc(C(=O)NCc3ccc(C)cc3)c(=N)oc12	KCNH2 3.1 block -208
O=C(Nc1nnc(C(F)(F)F)s1)c1ccc(Br)s1	none
COC(=O)c1cc(S(=O)(=O)N(C)C2CCCCC2)c[nH]1	KCNH2 3.1 block -120
CCN1CCc2nc3ccccc3c(C(=O)Nc3ccc(F)cc3)c2C1	KCNH2 WT inh inconclusive, KCNH2 3.1 block -83
COc1cccc(CNC(=O)CN(C)S(=O)(=O)c2cccc3cccnc23)c1	none
CCc1ccc(-c2nnn(CC(=O)N(C3CCCC3)C3CCS(=O)(=O)C3)n2)cc1 (configuration not stated)	none (no result: MBNL1-CUG inh)
CC1CCN(C(=O)CSCc2ccc(Cl)cc2)CC1	none
Cn1cc(Br)c(NC(=O)/C=C/C(=O)O)n1	KCNH2 3.1 block -122
COc1ccc(OCc2nnc(SCC(=O)c3ccccc3)o2)cc1	none
CCN1CCN(Cc2ccc(NC(=O)c3ccc(C)c(NC(=O)C(=O)c4c[nH]c5ccccc45)c3)cc2C(F)(F)F)CC1	KCNH2 WT inh -131.7!
CC(C)N(Cc1cn[nH]c1-c1ccc(-c2ccccc2)cc1)Cc1nccn1C	KCNH2 3.1 block inconclusive
O=C(Nc1ccc(Cl)cc1)c1ccc(Br)cc1F	TRPV1 ag 83
COc1ccc2oc(=O)c(C(=O)Nc3cccc(C(C)=O)c3)cc2c1	MBNL1-CUG inh inconclusive
COc1ccccc1NCCC(=O)OCC(=O)Nc1ccccc1Cl	KCNH2 WT inh -106, KCNH2 3.1 block -210 (no result: TRPV1 PAM, TRPV1 ag, MBNL1-CUG inh)
Cc1cccn2c(NCc3ccc4c(c3)OCO4)c(-c3ccc(O)cc3)nc12	KCNH2 3.1 block -94
CCC(=O)N1CCN(c2ccc(NC(=S)NC(=O)c3ccc(OC)c([N+](=O)[O-])c3)cc2)CC1	MBNL1-CUG inh inconclusive, KCNH2 3.1 block -91.1
COc1cccc(C(=O)C2CCCN(C/C=C/c3ccccc3OC)C2)c1 (configuration not stated)	none
C[C@H](CO)N1C[C@H](C)[C@@H](CN(C)S(=O)(=O)c2ccc(-n3cccn3)cc2)OCc2cn(nn2)CCCC1=O	none (no result: TRPV1 PAM, TRPV1 ag, MBNL1-CUG inh)
CS(=O)(=O)N1CCCC(C(=O)Nc2ccc(Br)cc2F)C1 (configuration not stated)	none
Cc1cccc(OCC(=O)Nc2ccc3c(c2)nc(CCN2CCCCC2)n3C)c1	KCNH2 3.1 block -77
CCCCCCSc1ccc([C@H]2N[C@@](C)(C(=O)OC)[C@H]3C(=O)N(CC)C(=O)[C@@H]23)cc1	none (no result: MBNL1-CUG inh)
COc1ccc(NC(=O)CCN2CCN(C/C=C/c3ccccc3)CC2)cc1	KCNH2 3.1 block -105
CCc1ccc(Nc2ccc3nonc3c2[N+](=O)[O-])cc1	KCNH2 WT inh -134, KCNH2 3.1 block -159 (no result: TRPV1 PAM, TRPV1 ag, MBNL1-CUG inh)
COc1ccccc1C(=O)NC(=S)Nc1ccc(NC(=O)c2ccco2)cc1	KCNH2 3.1 block -72.9
COCCCN1CCN(C2Cc3ccccc3Sc3ccc(Cl)cc32)CC1 (configuration not stated)	KCNH2 WT inh inconclusive, KCNH2 3.1 block -86.2
Cc1ccc(S(=O)(=O)NC(=O)c2ccccc2C)cc1	none
COc1ccc(OC)c(NC(=O)CCN2CCN(c3ccccc3OC)CC2)c1	none
C=C(CCO)C1=CCN(S(=O)(=O)C(C)(C)C)[C@H]1CCO	none (no result: TRPV1 PAM, TRPV1 ag, MBNL1-CUG inh)
Cc1ccc(S(=O)(=O)N(C)Cc2ccc(C(=O)N/N=C/c3ccc(OC(F)F)cc3OC(F)F)cc2)cc1	KCNH2 3.1 block -75
CN1CCN(CCC(=O)Nc2ccccc2)CC1	none
CC1=C(C(=O)N2CCOCC2)CC(CC(=O)NC2CCCCC2)C(=O)N1Cc1ccccc1 (configuration not stated)	none (no result: TRPV1 PAM, TRPV1 ag, MBNL1-CUG inh)
CCOc1cccc(C(=O)NNC(=O)C2C3C=CC(C3)C2C(=O)O)c1 (configuration not stated)	none
COc1cc(NC(=O)c2ccccc2F)ccc1NC(=O)c1cc2ccccc2o1	KCNH2 3.1 block -71.2
CC(C)(C)c1ccc(C(=O)N/N=C/c2ccccn2)cc1	TRPV1 ag 83
CCOc1ccc(N(C(=O)c2snc(C(N)=O)c2N)C(C(=O)NC2CCCC2)c2ccncc2)cc1 (configuration not stated)	none
CCN(C[C@H]1N[C@@](C)(C(=O)OC)[C@H]2C(=O)N(C)C(=O)[C@@H]12)C(=O)c1ccc(C)cc1	none (no result: TRPV1 PAM, TRPV1 ag, MBNL1-CUG inh)
CCNS(=O)(=O)c1ccc(CCC(=O)NCCC2=CCCCC2)cc1	KCNH2 WT inh -243
COc1ccc(N2CCN(CCCNC(=O)CCC(=O)N3CCOc4ccc(Cl)cc43)CC2)cc1	KCNH2 3.1 block -80
COc1cc(NC(=O)CCN2CCN(C/C=C/c3ccccc3)CC2)cc(OC)c1	none
c1ccc(C(c2ccccc2)c2noc(CN3CCN(C4CCCC4)CC3)n2)cc1	none
COc1ccc(CCNC(=O)CSCc2ccc([N+](=O)[O-])cc2)cc1	MBNL1-CUG inh inconclusive
O=C(N/N=C/c1ccccn1)c1ccc(NC(=O)c2cccc([N+](=O)[O-])c2)cc1	KCNH2 3.1 block -71 (no result: MBNL1-CUG inh)
Cc1cccnc1NC(=O)NC(=O)c1ccc(C(C)(C)C)s1	none
O=C(NCCC1=CCCCC1)C1CCN(S(=O)(=O)N2CCOCC2)CC1	KCNH2 3.1 block -71
Cc1ccc(N2C(=O)[C@@H]3C(C(=O)CCN4C(=O)c5ccccc5C4=O)=NN[C@@H]3C2=O)cc1	none
COc1cc(C2NC(=S)NC(C)=C2C(=O)c2ccccc2)ccc1O (configuration not stated)	none
O=C(N/N=C/c1ccccn1)c1cccc([N+](=O)[O-])c1	TRPV1 PAM inconclusive, MBNL1-CUG inh inconclusive
CCOc1ccc2c(c1)C(c1ccc(C)cc1)=NNC(c1ccc(OC)cc1)=N2	KCNH2 3.1 block -93.7
COc1ccc(C(=O)C2CCCN(C/C=C/c3ccccc3OC)C2)c(OC)c1 (configuration not stated)	KCNH2 3.1 block -71
O=C(COc1ccccc1Cl)NNC(=O)c1ccc2c(=O)n3c(nc2c1)CCC3	none (no result: MBNL1-CUG inh)
CC1CC[C@@]2(OC1)O[C@H]1CC3[C@@H]4C[C@@H](O)[C@@]5(O)C[C@@H](O)[C@H](O)C[C@]5(C)[C@H]4CC[C@]3(C)[C@H]1[C@@H]2C (some centres not stated)	KCNH2 WT inh -92
COc1ccc(Nc2nc(-c3ccccc3O)nc3ccccc23)cc1	none
